# Results published in publication PMC5540273 (PLoS ONE, 2017).
# “And” between values parts separate entries of the source, which are not always exact repeats. Identical values can stand only once. Like-named read-outs stand apart in the source and are kept apart here.
# Experiments:
# MAP4K3 = settings: concentration: 1 μM, replicates: in singlicate, n = 1
# MAP4K4 = settings: concentration: 1 μM, replicates: in singlicate, n = 1
# MAP4K5 = settings: concentration: 1 μM, replicates: in singlicate, n = 1
# MARK1 = settings: concentration: 1 μM, replicates: in singlicate, n = 1
# MARK2 = settings: concentration: 1 μM, replicates: in singlicate, n = 1
# MARK3 = settings: concentration: 1 μM, replicates: in singlicate, n = 1
# MARK4 = settings: concentration: 1 μM, replicates: in singlicate, n = 1
# MEK1 = tested on: T1, MEK1; settings: concentration: 1 μM, replicates: in singlicate, n = 1
# T1 construct: gene MAP2K1
# MEK2 = tested on: T2, MEK2; settings: concentration: 1 μM, replicates: in singlicate, n = 1
# T2 construct: gene MAP2K2
# MEK3 = tested on: T3, MEK3; settings: concentration: 1 μM, replicates: in singlicate, n = 1
# T3 construct: gene MAP2K3
# MEK4 = tested on: T4, MEK4; settings: concentration: 1 μM, replicates: in singlicate, n = 1
# T4 construct: gene MAP2K4
# MEK5 = tested on: T5, MEK5; settings: concentration: 1 μM, replicates: in singlicate, n = 1
# T5 construct: gene MAP2K5
# MEK6 = tested on: T6, MEK6; settings: concentration: 1 μM, replicates: in singlicate, n = 1
# T6 construct: gene MAP2K6
# MELK = settings: concentration: 1 μM, replicates: in singlicate, n = 1
# MERTK = settings: concentration: 1 μM, replicates: in singlicate, n = 1
# MET = settings: concentration: 1 μM, replicates: in singlicate, n = 1
# MINK = tested on: T7, MINK; settings: concentration: 1 μM, replicates: in singlicate, n = 1
# T7 construct: gene MINK1
# MAPKAPK2 = settings: concentration: 1 μM, replicates: in singlicate; n = 1
# MAPKAPK5 = settings: concentration: 1 μM, replicates: in singlicate; n = 1
# MAST1 = settings: concentration: 1 μM, replicates: in singlicate; n = 1
# 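Also: KINOMEscan kinase panel screen.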
compound,measurement,setting,value
NCCNS(=O)(=O)c1ccc(-c2ccnc3[nH]ccc23)cc1 [GSK977617],%Inh,MAP4K3; 1 µM,20% and 0%
same,%Inh,MAP4K4; 1 µM,43% and 25%
same,%Inh,MAP4K5; 1 µM,8% and 0%
same,%Inh,MARK1; 1 µM,18% and 0%
same,%Inh,MARK2; 1 µM,53% and 40%
same,%Inh,MARK3; 1 µM,25% and 4%
same,%Inh,MARK4; 1 µM,36% and 12%
same,%Inh,MEK1; 1 µM,24% and 17%
same,%Inh,MEK2; 1 µM,52% and 48%
same,%Inh,MEK3; 1 µM,46% and 21%
same,%Inh,MEK4; 1 µM,42% and 23%
same,%Inh,MEK5; 1 µM,88% and 70%
same,%Inh,MEK6; 1 µM,18% and 11%
same,%Inh,MELK; 1 µM,99.2% and 95.2%
same,%Inh,MERTK; 1 µM,73% and 57%
same,%Inh,MET; 1 µM,20% and 0%
same,%Inh,MINK; 1 µM,48% and 34%
CC(C)Oc1ccc2c(-c3ccnc(Nc4ccc(N5CCN(C)CC5)cc4)n3)cnn2n1 [GW696155],%Inh,MAP4K3,52%
same,%Inh,MAP4K4,1%
same,%Inh,MAP4K5,0%
same,%Inh,MAPKAPK2,0%
same,%Inh,MAPKAPK5,0%
same,%Inh,MARK1,50%
same,%Inh,MARK2,72%
same,%Inh,MARK3,77%
same,%Inh,MARK4,59%
same,%Inh,MAST1,8%
same,%Inh,MEK1,25%
same,%Inh,MEK2,43%
same,%Inh,MEK3,43%
same,%Inh,MEK4,50%
same,%Inh,MEK5,82%
same,%Inh,MEK6,53%
same,%Inh,MELK,71%
same,%Inh,MERTK,10%
same,%Inh,MET,0%
same,%Inh,MINK,65%
CSc1ccc(-c2cc3ncnc(SCC(=O)O)c3s2)cc1,%Inh,MAP4K3,0%
same,%Inh,MAP4K4,0%
same,%Inh,MAP4K5,0%
same,%Inh,MAPKAPK2,1%
same,%Inh,MAPKAPK5,0%
same,%Inh,MARK1,0%
same,%Inh,MARK2,18%
same,%Inh,MARK3,6%
same,%Inh,MARK4,0%
same,%Inh,MAST1,15%
same,%Inh,MEK1,0%
same,%Inh,MEK2,0%
same,%Inh,MEK3,2%
same,%Inh,MEK4,0%
same,%Inh,MEK5,1%
same,%Inh,MEK6,0%
same,%Inh,MELK,10%
same,%Inh,MERTK,0%
same,%Inh,MET,3%
same,%Inh,MINK,8%
Cl.Nc1ncnc2occ(-c3ccc(NC(=O)Nc4cc(C(F)(F)F)ccc4F)cc3)c12 [SB-707548],%Inh,MAP4K3,77%
same,%Inh,MAP4K4,92.9%
same,%Inh,MAP4K5,99.7%
same,%Inh,MAPKAPK2,15%
same,%Inh,MAPKAPK5,0%
same,%Inh,MARK1,0%
same,%Inh,MARK2,32%
same,%Inh,MARK3,26%
same,%Inh,MARK4,0%
same,%Inh,MAST1,0%
same,%Inh,MEK1,15%
same,%Inh,MEK2,57%
same,%Inh,MEK3,0%
same,%Inh,MEK4,23%
same,%Inh,MEK5,91.4%
same,%Inh,MEK6,10%
same,%Inh,MELK,33%
same,%Inh,MERTK,98.3%
same,%Inh,MET,17%
same,%Inh,MINK,62%
Fc1ccc(-c2nn3c(OCC(F)(F)F)cccc3c2-c2ccncc2)cc1 [GW514784],%Inh,MAP4K3,0%
same,%Inh,MAP4K4,0%
same,%Inh,MAP4K5,0%
same,%Inh,MAPKAPK2,0%
same,%Inh,MAPKAPK5,0%
same,%Inh,MARK1,0%
same,%Inh,MARK2,0%
same,%Inh,MARK3,0%
same,%Inh,MARK4,0%
same,%Inh,MAST1,48%
same,%Inh,MEK1,0%
same,%Inh,MEK2,0%
same,%Inh,MEK3,0%
same,%Inh,MEK4,0%
same,%Inh,MEK5,20%
same,%Inh,MEK6,1%
same,%Inh,MELK,3%
same,%Inh,MERTK,0%
same,%Inh,MET,0%
same,%Inh,MINK,35%
Cc1nnc(-c2ccc3ncc(-c4ccc(S(C)=O)cc4)n3c2)o1 (centres unmarked),%Inh,MAP4K3,0%
same,%Inh,MAP4K4,0%
same,%Inh,MAP4K5,0%
same,%Inh,MAPKAPK2,22%
same,%Inh,MAPKAPK5,5%
same,%Inh,MARK1,0%
same,%Inh,MARK2,20%
same,%Inh,MARK3,0%
same,%Inh,MARK4,0%
same,%Inh,MAST1,34%
same,%Inh,MEK1,9%
same,%Inh,MEK2,9%
same,%Inh,MEK3,6%
same,%Inh,MEK4,24%
same,%Inh,MEK5,42%
same,%Inh,MEK6,0%
same,%Inh,MELK,4%
same,%Inh,MERTK,0%
same,%Inh,MET,15%
same,%Inh,MINK,0%
COc1ccc(Nc2nccc(N3CCC(NC(=O)Nc4cc(C)ccc4C)C3)n2)cc1 (centres unmarked) [GSK1379741],%Inh,MAP4K3,0%
same,%Inh,MAP4K4,0%
same,%Inh,MAP4K5,0%
same,%Inh,MAPKAPK2,14%
same,%Inh,MAPKAPK5,0%
same,%Inh,MARK1,0%
same,%Inh,MARK2,0%
same,%Inh,MARK3,0%
same,%Inh,MARK4,0%
same,%Inh,MAST1,9%
same,%Inh,MEK1,0%
same,%Inh,MEK2,0%
same,%Inh,MEK3,0%
same,%Inh,MEK4,14%
same,%Inh,MEK5,44%
same,%Inh,MEK6,0%
same,%Inh,MELK,0%
same,%Inh,MERTK,24%
same,%Inh,MET,0%
same,%Inh,MINK,0%
Cc1c(Cn2c(C)nn3c(=O)cc(N4CCOC(C)C4)nc23)cccc1C(F)(F)F (centres unmarked) [GSK2344444],%Inh,MAP4K3,0%
same,%Inh,MAP4K4,18%
same,%Inh,MAP4K5,16%
same,%Inh,MAPKAPK2,1%
same,%Inh,MAPKAPK5,0%
same,%Inh,MARK1,0%
same,%Inh,MARK2,0%
same,%Inh,MARK3,0%
same,%Inh,MARK4,0%
same,%Inh,MAST1,0%
same,%Inh,MEK1,0%
same,%Inh,MEK2,0%
same,%Inh,MEK3,0%
same,%Inh,MEK4,17%
same,%Inh,MEK5,49%
same,%Inh,MEK6,0%
same,%Inh,MELK,0%
same,%Inh,MERTK,10%
same,%Inh,MET,0%
same,%Inh,MINK,0%
Cc1nnc(-c2ccc3occ(-c4ccc(C(C)O)cc4)c3c2)o1 (centres unmarked),%Inh,MAP4K3,7%
same,%Inh,MAP4K4,12%
same,%Inh,MAP4K5,15%
same,%Inh,MAPKAPK2,21%
same,%Inh,MAPKAPK5,19%
same,%Inh,MARK1,7%
same,%Inh,MARK2,16%
same,%Inh,MARK3,0%
same,%Inh,MARK4,8%
same,%Inh,MAST1,0%
same,%Inh,MEK1,10%
same,%Inh,MEK2,24%
same,%Inh,MEK3,11%
same,%Inh,MEK4,15%
same,%Inh,MEK5,8%
same,%Inh,MEK6,8%
same,%Inh,MELK,12%
same,%Inh,MERTK,3%
same,%Inh,MET,5%
same,%Inh,MINK,0%
Cc1c2ccc(N(C)c3ccnc(Nc4cccc(S(N)(=O)=O)c4)n3)cc2nn1Cc1ccccc1.Cl.Cl [GW787226],%Inh,MAP4K3,70%
same,%Inh,MAP4K4,33%
same,%Inh,MAP4K5,87%
same,%Inh,MAPKAPK2,0%
same,%Inh,MAPKAPK5,0%
same,%Inh,MARK1,18%
same,%Inh,MARK2,0%
same,%Inh,MARK3,49%
same,%Inh,MARK4,36%
same,%Inh,MAST1,0%
same,%Inh,MEK1,12%
same,%Inh,MEK2,34%
same,%Inh,MEK3,29%
same,%Inh,MEK4,75%
same,%Inh,MEK5,98.4%
same,%Inh,MEK6,23%
same,%Inh,MELK,16%
same,%Inh,MERTK,70%
same,%Inh,MET,60%
same,%Inh,MINK,54%
